Screening data (PubChem)
Shown is part of a subset that was picked to be rich in hits.
nsP2pro primary: blocks chikungunya virus nsP2 protease peptide cleavage. Q8JUX6. FRET peptide cleavage, nsP2pro, fluorescence 1 h. Potency, µM (titrated, usually from 24.9 µM), most hits filed as inhibitors. hit rate 1.1% among 31,000. AID 1964107; further: nearly all actives have a fitted effect of over 60% in size
Target sequence (Q8JUX6 whole entry, looked up): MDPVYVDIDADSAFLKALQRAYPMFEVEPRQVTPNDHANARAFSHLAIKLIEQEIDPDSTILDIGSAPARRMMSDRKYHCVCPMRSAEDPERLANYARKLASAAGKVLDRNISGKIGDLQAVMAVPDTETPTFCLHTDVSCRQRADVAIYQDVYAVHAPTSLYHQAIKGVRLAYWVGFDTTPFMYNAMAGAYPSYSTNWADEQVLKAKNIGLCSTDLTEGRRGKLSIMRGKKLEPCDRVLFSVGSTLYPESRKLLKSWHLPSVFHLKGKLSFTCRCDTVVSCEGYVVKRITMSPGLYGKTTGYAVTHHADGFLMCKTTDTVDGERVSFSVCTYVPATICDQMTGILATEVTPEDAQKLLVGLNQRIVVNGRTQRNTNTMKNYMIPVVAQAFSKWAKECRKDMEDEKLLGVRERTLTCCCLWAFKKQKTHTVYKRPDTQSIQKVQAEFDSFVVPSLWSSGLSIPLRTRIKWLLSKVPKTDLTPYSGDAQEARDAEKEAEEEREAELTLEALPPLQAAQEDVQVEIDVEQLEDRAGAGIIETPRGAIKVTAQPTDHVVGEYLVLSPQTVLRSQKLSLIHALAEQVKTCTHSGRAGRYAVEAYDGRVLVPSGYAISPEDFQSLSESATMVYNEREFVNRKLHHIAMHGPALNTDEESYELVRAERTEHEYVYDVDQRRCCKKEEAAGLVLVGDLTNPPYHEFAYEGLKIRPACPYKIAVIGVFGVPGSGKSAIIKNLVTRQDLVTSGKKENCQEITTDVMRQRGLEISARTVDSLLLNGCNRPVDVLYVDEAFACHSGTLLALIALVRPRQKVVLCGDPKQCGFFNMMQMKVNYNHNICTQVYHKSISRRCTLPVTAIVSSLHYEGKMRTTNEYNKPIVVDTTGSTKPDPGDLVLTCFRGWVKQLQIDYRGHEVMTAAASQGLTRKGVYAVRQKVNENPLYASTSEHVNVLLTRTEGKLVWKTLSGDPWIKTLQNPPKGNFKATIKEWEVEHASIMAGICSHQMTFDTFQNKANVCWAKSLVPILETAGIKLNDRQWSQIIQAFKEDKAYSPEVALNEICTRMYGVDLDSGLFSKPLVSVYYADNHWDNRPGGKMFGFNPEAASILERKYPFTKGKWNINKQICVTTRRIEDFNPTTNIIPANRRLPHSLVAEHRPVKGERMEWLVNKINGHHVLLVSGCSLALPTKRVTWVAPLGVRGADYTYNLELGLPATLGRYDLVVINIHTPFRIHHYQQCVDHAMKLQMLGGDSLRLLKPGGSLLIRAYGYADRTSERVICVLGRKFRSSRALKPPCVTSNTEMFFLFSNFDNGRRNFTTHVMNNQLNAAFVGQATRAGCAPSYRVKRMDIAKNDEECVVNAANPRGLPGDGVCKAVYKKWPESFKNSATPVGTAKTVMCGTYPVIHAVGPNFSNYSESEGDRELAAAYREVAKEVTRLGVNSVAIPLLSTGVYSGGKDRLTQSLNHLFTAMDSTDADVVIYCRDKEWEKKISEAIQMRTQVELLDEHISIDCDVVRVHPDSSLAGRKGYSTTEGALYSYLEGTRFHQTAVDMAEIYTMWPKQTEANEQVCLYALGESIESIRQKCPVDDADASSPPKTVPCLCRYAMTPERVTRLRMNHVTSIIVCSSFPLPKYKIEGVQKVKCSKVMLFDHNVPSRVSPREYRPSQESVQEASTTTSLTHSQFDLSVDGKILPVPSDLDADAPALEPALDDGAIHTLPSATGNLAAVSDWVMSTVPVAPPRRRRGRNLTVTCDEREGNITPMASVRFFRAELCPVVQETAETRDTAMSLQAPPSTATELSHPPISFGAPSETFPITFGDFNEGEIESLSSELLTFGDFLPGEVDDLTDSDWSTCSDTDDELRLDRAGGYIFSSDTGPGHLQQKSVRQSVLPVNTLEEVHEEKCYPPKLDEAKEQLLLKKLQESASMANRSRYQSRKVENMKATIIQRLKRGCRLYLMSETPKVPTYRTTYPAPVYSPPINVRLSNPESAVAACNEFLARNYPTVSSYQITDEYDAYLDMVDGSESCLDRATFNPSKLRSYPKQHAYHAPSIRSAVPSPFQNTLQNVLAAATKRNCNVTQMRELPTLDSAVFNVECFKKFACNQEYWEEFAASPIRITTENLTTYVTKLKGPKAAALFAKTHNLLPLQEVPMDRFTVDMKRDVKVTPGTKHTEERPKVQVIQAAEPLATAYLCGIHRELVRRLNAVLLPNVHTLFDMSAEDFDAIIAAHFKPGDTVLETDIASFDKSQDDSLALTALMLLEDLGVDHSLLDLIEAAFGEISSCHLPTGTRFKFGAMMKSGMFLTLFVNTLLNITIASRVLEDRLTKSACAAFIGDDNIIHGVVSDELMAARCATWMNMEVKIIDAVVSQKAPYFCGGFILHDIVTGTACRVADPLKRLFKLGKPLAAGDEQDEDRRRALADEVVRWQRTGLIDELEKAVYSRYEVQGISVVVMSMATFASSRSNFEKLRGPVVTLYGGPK
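FRET cleavage of 2.5 uM peptide 2 by 150 nM CHIKV protease domain at pH 8.0 (Tris, Tween 20). Compounds at 7 concentrations (up to 25 uM) preincubated 15 min. Fluorescence read after 1 h at room temperature.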
CHIKV nsP2 cell: cell-based CHIKV nsP2 protease inhibition, secondary | Potency, µM (top dose mostly 51.1 µM), actives largely listed as inhibitors | AID 1964100 | hit rate 10% among 450 | shares compounds with nsP2pro primary | cell-based CHIKV nsP2 protease reporter assay; further: nearly all actives have a fitted effect of over 70% in size
NSP2 full ctr: full-length CHIKV NSP2 protease inhibition, selectivity. shares compounds with nsP2pro primary. Full-length CHIKV NSP2 protease enzymatic counterscreen. Potency, µM (top dose mostly 50.7 µM), hits mostly inhibitors. hit rate 39% among 410; further: nearly all actives have a fitted effect of over 65% in size
Furin counter: human furin inhibition, counterscreen for nsP2pro inhibitors | hit rate 6% among 410 | shares compounds with nsP2pro primary | Recombinant human furin enzymatic counterscreen, fluorogenic substrate | Potency, µM (highest dose often 50.6 µM), usual class: inhibitors | AID 1964102
NS23 peptide cs: selectivity test for CHIKV nsP2 protease inhibitors: endogenous NS2/3 peptide; shares compounds with nsP2pro primary; Purified CHIKV nsP2 protease, endogenous NS2/3 peptide cleavage; Potency, µM (doses to about 51 µM), most hits filed as inhibitors; hit rate 34% among 410; AID 1964103; further: nearly all actives have a fitted effect of over 55% in size
Papain counter: inhibits papain in a CHIKV nsP2 protease selectivity counterscreen | shares compounds with nsP2pro primary | purified papain protease activity, enzymatic inhibition | Potency, µM (doses to about 51 µM), hits mostly inhibitors | hit rate 5% among 410 | AID 1964104
nsP2pro conf qHTS: confirmation of CHIKV nsP2 protease inhibitors; hit rate 43% among 410; shares compounds with nsP2pro primary; Potency, µM (series often up to 25.5 µM), actives largely listed as inhibitors; CHIKV nsP2 protease enzymatic activity, qHTS; further: nearly all actives have a fitted effect of over 75% in size
HCV NS3 counter: inhibits HCV NS3/4A protease in an nsP2pro selectivity counterscreen; Potency, µM (top dose mostly 50.9 µM), most hits filed as inhibitors; AID 1964106; shares compounds with nsP2pro primary; HCV NS3/4A protease biochemical counterscreen; hit rate 20% among 410; further: nearly all actives have a fitted effect of over 55% in size
Large screens that a line does not name were inactive (follow-up assays come after a bar, where shown); ! = not active in a repeat. The call rests on the fitted dose curve.

CC(C)(C)OC(=O)N1CCN(c2ccc(NCc3ccc4c(c3)OCO4)cc2)CC1	nsP2pro primary inconclusive | CHIKV nsP2 cell 6.5µM | NSP2 full ctr inactive | Furin counter inactive | NS23 peptide cs inactive | Papain counter inactive | nsP2pro conf qHTS inactive | HCV NS3 counter inactive
CN(C)CCc1c[nH]c2ccc(C[C@H]3COC(=O)N3)cc12	nsP2pro primary inconclusive | CHIKV nsP2 cell inactive | NSP2 full ctr inactive | Furin counter inactive | NS23 peptide cs inactive | Papain counter inactive | nsP2pro conf qHTS inconclusive | HCV NS3 counter inactive
Oc1cc(O)c2c(c1)O[C@H](c1ccc(O)c(O)c1)[C@H](O)C2	none
CCOc1ccc(/C=C/C(=O)Nc2sc3c(c2C(=O)OC)C(C(=O)OC)CC3)cc1 (stereo not given)	nsP2pro primary 2.8µM | CHIKV nsP2 cell inactive | NSP2 full ctr inconclusive | Furin counter inactive | NS23 peptide cs 4.7µM | Papain counter inactive | nsP2pro conf qHTS 3.7µM | HCV NS3 counter inactive
C[C@@H]1C[C@@H](O)[C@@]23CO[C@]2(CO)CCC[C@@H]3[C@@]12C[C@@H](c1ccoc1)OC2=O	nsP2pro primary inconclusive | CHIKV nsP2 cell inactive | NSP2 full ctr inactive | Furin counter inactive | NS23 peptide cs inactive | Papain counter inactive | nsP2pro conf qHTS inactive | HCV NS3 counter inactive
CN(CCCCCCN(C)C(=O)Oc1ccc[n+](C)c1)C(=O)Oc1ccc[n+](C)c1	none
O=C1Nc2ccccc2CN(C/C=C/c2ccccc2)C12CCNC2 (stereo not given)	none
OC1CC(c2cccc(F)c2)N(Cc2ccc(-c3ccn[nH]3)o2)C1 (stereo not given)	nsP2pro primary inconclusive | CHIKV nsP2 cell inactive | NSP2 full ctr inactive | Furin counter inactive | NS23 peptide cs inconclusive | Papain counter inactive | nsP2pro conf qHTS inconclusive | HCV NS3 counter inactive
Cc1ccc(Cl)cc1N1CCN(CCNC(=O)Nc2ccc(Cl)cc2)CC1	none
CCOC(=O)OCC/C(SC(=O)OCC)=C(\C)N(C=O)Cc1cnc(C)nc1N	none
N[C@H](Cc1ccccc1)C(=O)Nc1ccc(Cl)cc1C(=O)c1ccc[nH]1	none
O=S(=O)(c1ccccc1)n1nc(-c2ccccc2)nc1NCc1ccc(Cl)cc1	none
CC1=C2C3OC(=O)C(C)C3(O)CCC2(C)CCC1=O (stereo not given)	none
O=S(=O)(c1cccnc1)N1CCC(N(Cc2cccnc2)C2CCOCC2)CC1	none
CCNC(=O)c1ccc(-c2ccc3ncnc(NCc4nccs4)c3c2)o1	none
O=C(O)CC(O)C(=O)O (stereo not given)	none
COc1c(O)cc2c(c1O)[C@H]1O[C@@H](CO)[C@H](O)[C@@H](O)[C@@H]1OC2=O	none
C=C1CC2[C@@]3(C)C=CC(=O)C(C)(C)C3=C(O)C(=O)[C@@]2(C)C2(C(=O)OC)C(=O)C(C)OC(=O)[C@@]12C (stereo not given in full)	none
CS(=O)(=O)c1ncc(Cl)c(C(=O)N(Cc2ccc(Cl)cc2)Cc2ccco2)n1	nsP2pro primary 4.8µM | CHIKV nsP2 cell 2.6µM | NSP2 full ctr inconclusive | Furin counter inactive | NS23 peptide cs 4.1µM | Papain counter inactive | nsP2pro conf qHTS 2.2µM | HCV NS3 counter inactive
COC(=O)c1c(NC(=O)CCCOc2cccc(C)c2)sc2c1C(C(=O)OC)CC2 (stereo not given)	nsP2pro primary 1.9µM | CHIKV nsP2 cell 15µM! | NSP2 full ctr 18µM | Furin counter inactive | NS23 peptide cs 5.2µM | Papain counter inactive | nsP2pro conf qHTS 2.5µM | HCV NS3 counter inactive
COc1cccc(-c2ccc(-c3nc4ccccc4c(=O)[nH]3)o2)c1	none
Oc1ccc2nc(CN3CCC(Cc4ccccc4F)CC3)[nH]c2c1	none
CC1C2=CC(=O)OC2(O)CC2C1CCC1C(C)(C)CCC(O)C21C (stereo not given)	none
COc1cc(Nc2nc(-c3ccncc3)nc3ccccc23)ccc1Cl	none
CCOc1ccc(CCNC(=O)c2csc(Br)n2)cc1OCC	none
COC(=O)c1c(NC(=O)CCCOc2ccc(C)cc2)sc2c1C(C(=O)OC)CC2 (stereo not given)	nsP2pro primary 2.1µM | CHIKV nsP2 cell 18µM | NSP2 full ctr inconclusive | Furin counter inactive | NS23 peptide cs 12µM | Papain counter inactive | nsP2pro conf qHTS 7.1µM | HCV NS3 counter inactive
